Results as given in PubChem BioAssay (EPA / NIEHS).
Records with an inconclusive call do not appear. Activity calls are given as the source filed them. Rule for the calls, unless noted: active = hit-call score of the fitted dose curve at least 0.9, where 1 is the maximum; inactive = score below 0.9. Peptide text beside a SMILES is read from it.

Key:
[1] = target: Paired box protein Pax-6 (Homo sapiens) (UniProt P26367); experiment: ATG_Pax6_CIS: Attagene CIS-FACTORIAL HepG2 Assay for human Paired Box 6 (PAX6) (AID 2282956); conditions: HepG2 CIS-FACTORIAL PAX6 reporter transcription, RNA readout; actives raise or lower the signal
Paired box protein Pax-6 (Homo sapiens), sequence (P26367 whole entry, looked up): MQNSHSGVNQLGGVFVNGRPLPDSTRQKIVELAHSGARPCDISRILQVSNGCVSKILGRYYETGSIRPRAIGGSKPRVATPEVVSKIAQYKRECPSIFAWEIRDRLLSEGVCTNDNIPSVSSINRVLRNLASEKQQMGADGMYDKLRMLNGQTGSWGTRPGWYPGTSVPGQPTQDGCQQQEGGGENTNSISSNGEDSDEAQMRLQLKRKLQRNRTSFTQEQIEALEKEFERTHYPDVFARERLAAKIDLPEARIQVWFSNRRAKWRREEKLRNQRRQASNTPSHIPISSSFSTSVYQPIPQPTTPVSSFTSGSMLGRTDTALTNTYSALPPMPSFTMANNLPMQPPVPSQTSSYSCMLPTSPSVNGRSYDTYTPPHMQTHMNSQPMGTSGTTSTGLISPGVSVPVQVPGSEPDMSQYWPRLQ
How it was run: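 Fluorescent RT-PCR products separated by capillary electrophoresis report PAX6-linked promoter mRNA in HepG2 cells 24 h post-dose. Curves fitted bidirectionally, DMSO as negative control.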

[2] = ATG_PXRE_CIS: Attagene CIS-FACTORIAL HepG2 Assay for human Pregnane X Receptor Element (PXRE) (AID 2282957); conditions: HepG2 Attagene CIS-FACTORIAL PXRE reporter, mRNA; actives raise or lower the signal
How it was run: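 Read-out: fluorescence of reporter-specific RT-PCR products resolved by capillary electrophoresis, fitted bidirectionally relative to DMSO. Human HepG2 liver cells carried transfected cis-promoter reporter units and were exposed to chemicals for 24 h.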

[3] = ATG_Sox_CIS: Attagene CIS-FACTORIAL HepG2 Assay for human SRY-box transcription factor (SOX) (AID 2282960); conditions: HepG2 Attagene cis-factorial SOX reporter, mRNA; actives raise or lower the signal
How it was run: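 HepG2 cells transiently transfected with cis-element-driven multiple reporter transcription units, dosed 24 h; reporter mRNA measured by RT-PCR, FAM labelling, HpaI digestion and capillary electrophoresis. Bidirectional fit versus DMSO baseline.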

[4] = target: Transcription factor Sp1 (Homo sapiens) (UniProt P08047); experiment: ATG_Sp1_CIS: Attagene CIS-FACTORIAL HepG2 Assay for human Specificity Protein 1 (Sp1) (AID 2282961); conditions: HepG2 Sp1 cis-reporter transcription, actives raise or lower the signal
Transcription factor Sp1 (Homo sapiens), sequence (P08047 whole entry, looked up): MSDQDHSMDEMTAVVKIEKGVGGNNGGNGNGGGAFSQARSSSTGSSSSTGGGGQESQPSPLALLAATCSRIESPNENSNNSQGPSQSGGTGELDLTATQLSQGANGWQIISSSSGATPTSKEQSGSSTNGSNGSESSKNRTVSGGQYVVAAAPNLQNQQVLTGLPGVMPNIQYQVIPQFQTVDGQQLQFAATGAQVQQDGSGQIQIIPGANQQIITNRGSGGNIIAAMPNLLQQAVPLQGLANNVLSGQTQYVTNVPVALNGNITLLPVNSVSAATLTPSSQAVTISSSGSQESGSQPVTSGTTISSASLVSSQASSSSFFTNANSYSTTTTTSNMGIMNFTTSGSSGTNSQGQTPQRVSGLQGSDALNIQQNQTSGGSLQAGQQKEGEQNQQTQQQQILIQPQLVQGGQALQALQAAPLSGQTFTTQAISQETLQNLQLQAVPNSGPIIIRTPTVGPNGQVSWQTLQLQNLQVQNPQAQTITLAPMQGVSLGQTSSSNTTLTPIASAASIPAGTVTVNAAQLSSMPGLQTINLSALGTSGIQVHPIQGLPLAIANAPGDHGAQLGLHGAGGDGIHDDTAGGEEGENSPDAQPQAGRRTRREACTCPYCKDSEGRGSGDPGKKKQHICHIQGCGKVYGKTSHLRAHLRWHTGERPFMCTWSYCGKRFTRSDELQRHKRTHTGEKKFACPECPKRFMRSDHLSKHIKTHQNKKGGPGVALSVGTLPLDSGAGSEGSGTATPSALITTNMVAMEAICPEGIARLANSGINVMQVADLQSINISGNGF
How it was run: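 HepG2 cells transiently transfected with multiple reporter transcription units driven by cis-regulatory elements; Sp1-responsive reporter mRNA measured 24 h after dosing by RT-PCR and capillary electrophoresis fluorescence, fitted bidirectionally against DMSO baseline.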

[5] = ATG_SREBP_CIS: Attagene CIS-FACTORIAL HepG2 Assay for human Sterol Regulatory Element Binding (SREBP) (AID 2282962); conditions: HepG2 Attagene cis-factorial SREBP reporter, mRNA; actives raise or lower the signal
How it was run: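 Endogenous factor activity is measured in HepG2 through multiplexed reporter units under cis-element control. Following a 24 h incubation, reporter transcripts are reverse-transcribed, PCR-amplified and sized by capillary electrophoresis; activity is fitted in both directions relative to DMSO.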

[6] = target: Signal transducer and activator of transcription 3 (Homo sapiens) (UniProt P40763); experiment: ATG_STAT3_CIS: Attagene CIS-FACTORIAL HepG2 Assay for human Signal Transducer and Activator of Transcription 3 (STAT3) (AID 2282963); conditions: HepG2, Attagene cis-factorial STAT3 reporter transcription; actives raise or lower the signal
Signal transducer and activator of transcription 3 (Homo sapiens), sequence (P40763 whole entry, looked up, the tested form may be a part): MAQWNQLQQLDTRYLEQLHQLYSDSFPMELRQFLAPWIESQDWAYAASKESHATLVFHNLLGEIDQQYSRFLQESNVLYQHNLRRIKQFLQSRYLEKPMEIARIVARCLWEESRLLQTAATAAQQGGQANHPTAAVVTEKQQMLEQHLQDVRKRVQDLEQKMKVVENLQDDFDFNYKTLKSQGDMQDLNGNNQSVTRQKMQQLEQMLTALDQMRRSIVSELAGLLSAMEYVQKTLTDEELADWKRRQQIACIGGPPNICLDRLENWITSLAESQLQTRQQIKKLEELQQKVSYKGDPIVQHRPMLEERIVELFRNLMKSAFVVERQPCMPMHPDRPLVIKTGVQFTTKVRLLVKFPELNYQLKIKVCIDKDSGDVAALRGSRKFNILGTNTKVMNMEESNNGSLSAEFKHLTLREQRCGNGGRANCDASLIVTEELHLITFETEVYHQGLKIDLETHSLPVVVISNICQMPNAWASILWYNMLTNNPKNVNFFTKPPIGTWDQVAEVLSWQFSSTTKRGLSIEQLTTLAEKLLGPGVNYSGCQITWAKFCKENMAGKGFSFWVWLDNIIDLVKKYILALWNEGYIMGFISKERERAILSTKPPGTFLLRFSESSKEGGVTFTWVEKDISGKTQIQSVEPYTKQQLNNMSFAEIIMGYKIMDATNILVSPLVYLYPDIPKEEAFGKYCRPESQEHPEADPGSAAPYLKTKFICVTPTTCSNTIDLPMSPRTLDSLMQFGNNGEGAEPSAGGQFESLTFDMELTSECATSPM
How it was run: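 Readout: fluorescent reporter mRNA fragments resolved by capillary electrophoresis. Setup: HepG2 transfected with MRTUs reporting endogenous transcription-factor activity, dosed 24 h. Gain or loss of signal fitted bidirectionally against DMSO control.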

[7] = ATG_TA_CIS: Attagene CIS-FACTORIAL HepG2 Assay for human TA Basal Promoter (AID 2282964); conditions: HepG2 Attagene CIS-factorial TA basal promoter reporter; actives raise or lower the signal
How it was run: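 HepG2 cells transiently transfected with multiplexed cis-promoter reporter units, dosed 24 h. Reporter mRNA measured by RT-PCR, 6-FAM labelling, HpaI digestion and capillary electrophoresis; bidirectional fit versus DMSO baseline, serving as background control.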

[8] = ATG_TCF_b_cat_CIS: Attagene CIS-FACTORIAL HepG2 Assay for human T-Cell-Factor with beta-catenin (TCF/b-cat) (AID 2282965); conditions: HepG2 TCF/beta-catenin cis-reporter transcription, actives raise or lower the signal
How it was run: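 HepG2, transient MRTU transfection, cis-element-driven reporters (endogenous TFs). 24 h compound exposure. Readout: reporter mRNA by RT-PCR + 6-FAM primer extension, HpaI digest, capillary electrophoresis. Gain/loss fit vs DMSO baseline.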

[9] = ATG_TAL_CIS: Attagene CIS-FACTORIAL HepG2 Assay for human TAL Basal Promoter (AID 2282966); conditions: HepG2 Attagene cis-factorial TAL promoter reporter; actives raise or lower the signal;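 note: background control endpoint measuring basal TAL promoter reporter mRNA not a specific factor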
How it was run: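 HepG2, transient MRTU transfection, 24 h compound exposure; RNA → oligo(dT) RT → PCR → 6-FAM primer extension → HpaI digest → CE fluorescence. Bidirectional curve fit vs DMSO. Background-control readout.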

[10] = ATG_VDRE_CIS: Attagene CIS-FACTORIAL HepG2 Assay for human Vitamin D Receptor Element (VDRE) (AID 2282968); conditions: HepG2 VDRE cis-reporter transcription, actives raise or lower the signal
How it was run: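 Transient MRTU transfection of HepG2, 24 h compound exposure. Readout: reporter transcripts via RT-PCR and capillary electrophoresis, fluorescence. Bidirectional fit vs DMSO.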

[11] = target: X-box-binding protein 1 (Homo sapiens) (UniProt P17861); experiment: ATG_Xbp1_CIS: Attagene CIS-FACTORIAL HepG2 Assay for human X-box Binding Protein 1 (XBP1) (AID 2282972); conditions: HepG2 XBP1 cis-element reporter, Attagene multiplex; actives raise or lower the signal
X-box-binding protein 1 (Homo sapiens), sequence (P17861 whole entry, looked up): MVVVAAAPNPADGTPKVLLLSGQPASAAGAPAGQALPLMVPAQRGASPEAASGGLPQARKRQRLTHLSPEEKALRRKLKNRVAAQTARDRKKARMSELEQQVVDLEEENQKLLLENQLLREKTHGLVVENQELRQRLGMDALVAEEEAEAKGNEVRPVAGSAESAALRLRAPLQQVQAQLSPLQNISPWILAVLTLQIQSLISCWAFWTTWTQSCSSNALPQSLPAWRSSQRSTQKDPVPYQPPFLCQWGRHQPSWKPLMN
How it was run: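 Multiplexed cis-reporter readout in transfected HepG2 liver cells. Exposure lasted 24 hours. Activity in either direction was fitted against DMSO as negative control and baseline.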

[12] = ATG_M_19_TRANS: Attagene TRANS-FACTORIAL HepG2 Assay for M19 Transcription Factor (Internal Marker) (AID 2282974; active = hit-call score of the fitted dose curve at least 0.9, where 1 is the maximum); conditions: HepG2 Attagene TRANS-FACTORIAL M19 internal marker reporter
How it was run: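 HepG2 cells transiently transfected with multiple GAL4-UAS reporter transcription units were exposed to chemicals for 24 h. Reporter mRNA was read by RT-PCR, 6-FAM primer extension, HpaI digestion and capillary electrophoresis; gain of signal fitted relative to DMSO.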

[13] = ATG_GAL4_TRANS: Attagene TRANS-FACTORIAL HepG2 Assay for GAL4 (Internal Marker) (AID 2282976; active = hit-call score of the fitted dose curve at least 0.9, where 1 is the maximum); conditions: HepG2 Attagene TRANS GAL4 internal marker reporter
How it was run: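 RT-PCR/capillary electrophoresis readout of reporter mRNA. HepG2, transient MRTU transfection (GAL4-UAS reporters), 24 h compound exposure. Background-control endpoint, positive direction vs DMSO baseline.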

[14] = ATG_RORE_CIS: Attagene CIS-FACTORIAL HepG2 Assay for human RAR-related Orphan Receptor Element (RORE) (AID 2282959); conditions: HepG2 Attagene cis-factorial RORE reporter, mRNA; actives raise or lower the signal
How it was run: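 HepG2 cells transiently transfected with multiple cis-element reporter transcription units, exposed to chemical for 24 h. Reporter mRNA quantified by RT-PCR, 6-FAM primer-extension labeling, HpaI digestion and capillary electrophoresis; bidirectional fit versus DMSO baseline.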

[15] = ATG_TGFb_CIS: Attagene CIS-FACTORIAL HepG2 Assay for human Transforming Growth Factor (TGF) (AID 2282967); conditions: HepG2 Attagene CIS TGFb reporter, mRNA transcription; actives raise or lower the signal
How it was run: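 HepG2 cells transiently transfected with cis-promoter-driven multiplexed reporter units; 24 h compound exposure. Reporter mRNA measured by RT-PCR, 6-FAM labeling, HpaI digestion and capillary electrophoresis; bidirectional fit versus DMSO baseline.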

[16] = target: Nuclear receptor subfamily 1 group I member 3 (Homo sapiens) (UniProt Q14994); experiment: ATG_CAR_TRANS: Attagene TRANS-FACTORIAL HepG2 Assay for human Constitutive Androstane Receptor (CAR) (AID 2282969; active = hit-call score of the fitted dose curve at least 0.9, where 1 is the maximum;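 note: activators raise reporter mRNA above DMSO so AC50 marks induction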); conditions: HepG2 Attagene TRANS-FACTORIAL CAR reporter
Nuclear receptor subfamily 1 group I member 3 (Homo sapiens), sequence (Q14994 whole entry, looked up, the tested form may be a part): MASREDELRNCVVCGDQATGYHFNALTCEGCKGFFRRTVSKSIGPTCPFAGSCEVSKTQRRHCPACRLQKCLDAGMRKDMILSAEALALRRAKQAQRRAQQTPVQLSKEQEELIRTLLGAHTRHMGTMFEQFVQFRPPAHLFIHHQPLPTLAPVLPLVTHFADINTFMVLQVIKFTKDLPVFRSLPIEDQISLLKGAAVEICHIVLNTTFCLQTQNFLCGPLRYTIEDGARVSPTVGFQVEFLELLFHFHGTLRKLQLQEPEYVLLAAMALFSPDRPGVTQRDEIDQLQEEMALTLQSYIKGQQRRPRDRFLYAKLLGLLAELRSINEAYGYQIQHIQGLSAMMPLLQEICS
How it was run: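 Transiently transfected HepG2, multiplex TRANS reporters (CAR-Gal4 chimera driving GAL4-UAS reporter). 24 h dosing. Readout: reporter transcript by RT-PCR + capillary electrophoresis, fluorescence intensity; positive direction vs DMSO.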

[17] = target: Estrogen receptor (Homo sapiens) (UniProt P03372); experiment: ATG_ERa_TRANS: Attagene TRANS-FACTORIAL HepG2 Assay for human Estrogen Receptor alpha (ERa) (AID 2282970; active = hit-call score of the fitted dose curve at least 0.9, where 1 is the maximum); conditions: HepG2 Attagene TRANS ERa GAL4 reporter, mRNA
Estrogen receptor (Homo sapiens), sequence (P03372 whole entry, looked up, the tested form may be a part): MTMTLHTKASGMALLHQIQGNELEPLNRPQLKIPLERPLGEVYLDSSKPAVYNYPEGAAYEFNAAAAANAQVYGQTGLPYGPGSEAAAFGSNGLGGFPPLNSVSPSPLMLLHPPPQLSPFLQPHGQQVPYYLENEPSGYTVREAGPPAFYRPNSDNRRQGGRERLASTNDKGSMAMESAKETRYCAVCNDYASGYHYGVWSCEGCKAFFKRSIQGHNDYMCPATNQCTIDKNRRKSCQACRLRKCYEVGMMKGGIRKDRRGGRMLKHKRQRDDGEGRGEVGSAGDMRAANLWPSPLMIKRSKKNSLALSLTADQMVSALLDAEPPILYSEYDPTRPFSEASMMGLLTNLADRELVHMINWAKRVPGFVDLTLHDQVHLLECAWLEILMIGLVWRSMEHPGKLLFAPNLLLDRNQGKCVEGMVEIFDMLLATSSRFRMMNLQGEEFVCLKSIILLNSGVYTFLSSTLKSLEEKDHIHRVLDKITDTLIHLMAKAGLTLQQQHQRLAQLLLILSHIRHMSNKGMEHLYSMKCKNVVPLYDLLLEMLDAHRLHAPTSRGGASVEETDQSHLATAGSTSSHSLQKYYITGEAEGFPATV
How it was run: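 Reporter mRNA induction after 24 hours, detected by fluorescent RT-PCR and capillary electrophoresis, gives the read-out. Cells are HepG2 transiently transfected with GAL4-UAS reporter transcription units responding to chimeric NR-Gal4. Activity is taken as gain of signal over DMSO baseline.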

[18] = ATG_PPRE_CIS: Attagene CIS-FACTORIAL HepG2 Assay for human Peroxisome Proliferator-activated Response Element (PPRE) (AID 2282958); conditions: HepG2 PPRE cis-element reporter, Attagene transcription factor profiling; actives raise or lower the signal
How it was run: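 HepG2 cells transiently transfected with multiplexed cis-element reporter units measure endogenous transcription factor activity. After 24 h compound exposure, reporter mRNA is quantified by RT-PCR, 6-FAM labeling, HpaI digestion and capillary electrophoresis; bidirectional fits are made against DMSO baseline.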

[19] = target: Steroid hormone receptor ERR1 (Homo sapiens) (UniProt P11474); experiment: ATG_ERRa_TRANS: Attagene TRANS-FACTORIAL HepG2 Assay for human Estrogen-Related Receptor alpha (ERRa) (AID 2282971; active = hit-call score of the fitted dose curve at least 0.9, where 1 is the maximum); conditions: HepG2 Attagene TRANS reporter, ERRa transactivation
Steroid hormone receptor ERR1 (Homo sapiens), sequence (P11474 whole entry, looked up, the tested form may be a part): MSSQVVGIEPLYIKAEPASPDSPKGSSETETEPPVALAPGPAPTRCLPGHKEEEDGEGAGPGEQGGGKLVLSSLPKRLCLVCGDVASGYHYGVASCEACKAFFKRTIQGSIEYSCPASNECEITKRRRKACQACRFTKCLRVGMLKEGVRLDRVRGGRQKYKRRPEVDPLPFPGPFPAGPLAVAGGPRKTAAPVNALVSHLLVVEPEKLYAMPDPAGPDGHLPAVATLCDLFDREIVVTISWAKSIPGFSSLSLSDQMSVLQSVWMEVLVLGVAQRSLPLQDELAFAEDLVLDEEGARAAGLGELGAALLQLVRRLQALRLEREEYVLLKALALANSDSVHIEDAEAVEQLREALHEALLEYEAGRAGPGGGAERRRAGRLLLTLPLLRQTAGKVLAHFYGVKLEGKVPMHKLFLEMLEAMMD
How it was run: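 Transfected HepG2, 24 h dosing, ERRa-Gal4 chimera driving GAL4-UAS reporter. Readout: reporter mRNA via RT-PCR plus capillary electrophoresis (fluorescence). Positive direction vs DMSO control.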

Measured: AC50

O=C(O)c1ccc2c(c1)C(=O)OC2=O
not listed: [14] | [15] | [16] | [17] | [18] | [19]
inactive: all other assays above

Cc1cccc(C(C)(C)C)c1O
active: [2] 4.59 µM | [10] 19.9 µM
not listed: [3] | [6] | [12] | [13] | [18] | [19]
inactive: all other assays above

Oc1c(Cl)cc(Cl)c(Cl)c1Cl
active: [1] 82.6 µM | [18] 21.9 µM | [14] 43.4 µM | [7] 61.5 µM
not listed: [2] | [10] | [12] | [13] | [16] | [19]
inactive: all other assays above

NC(=O)Nc1ccccc1
not listed: [1] | [12] | [13] | [15] | [16] | [17] | [18]
inactive: all other assays above

C=CCCCCCCCCOC(C)=O
not listed: [7] | [10] | [16] | [18]
inactive: all other assays above

COC(C=C(C)CCC=C(C)C)OC
active: [10] 76.7 µM
not listed: [2] | [12] | [16] | [17] | [19]
inactive: all other assays above

COC(=O)[C@H](Cc1ccccc1)NC(=O)[C@@H](N)CC(=O)O (H-Asp-Phe-OMe)
not listed: [2] | [3] | [7] | [10] | [12] | [13] | [16] | [19]
inactive: all other assays above

CC(C=O)c1ccccc1 (stereo not given)
active: [2] 6.81 µM | [10] 9.33 µM
not listed: [1] | [6] | [12] | [16] | [17] | [19]
inactive: all other assays above

CCCCC(=O)O
not listed: [3] | [6] | [8] | [17] | [18] | [19]
inactive: all other assays above

CCCCCCCCCCCCCC(=O)OC(C)C
not listed: [2] | [7] | [16] | [19]
inactive: all other assays above

CCCCOCC(C)O (stereo not given)
not listed: [3] | [12] | [13] | [18] | [19]
inactive: all other assays above

C=CC(C)(CCC=C(C)C)OC(=O)C=Cc1ccccc1 (stereo not given)
active: [17] 7.3 µM
not listed: [2] | [12] | [13] | [16] | [19]
inactive: all other assays above
